# How the values were obtained:
# Assay in all cases: DAPPL (digital affinity profiling via proximity ligation, sequencing); 10 mM Tris-HCl pH 7.5, 50 mM NaCl, 1 mM DTT, 4% glycerol, room temperature, 30 min; GST-TFs on glutathione beads, 16-mer random dsDNA library, 0.1% formaldehyde crosslink after washing; high values mean tight binding
# Conditions in all cases: protein: recombinant; tags: N-terminal GST; dsDNA, one strand shown
# [1] = biological target: T1, FLI1 (Homo sapiens, UniProt Q01543 1-452)
# T1 sequence: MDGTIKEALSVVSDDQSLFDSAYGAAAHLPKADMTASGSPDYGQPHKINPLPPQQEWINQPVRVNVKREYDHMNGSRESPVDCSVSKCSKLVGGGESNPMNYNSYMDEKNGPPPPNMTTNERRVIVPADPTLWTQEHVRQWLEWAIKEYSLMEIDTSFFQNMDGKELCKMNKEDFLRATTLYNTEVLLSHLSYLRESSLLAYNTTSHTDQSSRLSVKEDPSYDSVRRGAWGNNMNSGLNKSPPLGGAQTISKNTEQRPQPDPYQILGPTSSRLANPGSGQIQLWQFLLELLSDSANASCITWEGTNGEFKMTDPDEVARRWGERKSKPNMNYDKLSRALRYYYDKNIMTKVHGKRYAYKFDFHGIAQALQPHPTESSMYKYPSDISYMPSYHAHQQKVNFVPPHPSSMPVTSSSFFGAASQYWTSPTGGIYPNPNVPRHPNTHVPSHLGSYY
# In short: (§1)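 Binding signal is defined as a hexamer's read frequency for one factor over its frequency for the tag-only sample. To obtain reads, GST-fused human transcription factors were expressed in yeast, captured on glutathione beads, barcoded with DNA and pooled with that sample. Pools met 200 nmole of a 16-mer random double-stranded DNA library in Tris/NaCl/DTT/glycerol buffer for 30 min at room temperature before washing, 0.1% formaldehyde crosslinking, proximity ligation (BsaI/T4 ligase, 1 h, 37 °C), PCR and Illumina NextSeq500 sequencing.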
# [2] = biological target: T2, ELK1 (Homo sapiens, UniProt P19419 1-428)
# T2 sequence: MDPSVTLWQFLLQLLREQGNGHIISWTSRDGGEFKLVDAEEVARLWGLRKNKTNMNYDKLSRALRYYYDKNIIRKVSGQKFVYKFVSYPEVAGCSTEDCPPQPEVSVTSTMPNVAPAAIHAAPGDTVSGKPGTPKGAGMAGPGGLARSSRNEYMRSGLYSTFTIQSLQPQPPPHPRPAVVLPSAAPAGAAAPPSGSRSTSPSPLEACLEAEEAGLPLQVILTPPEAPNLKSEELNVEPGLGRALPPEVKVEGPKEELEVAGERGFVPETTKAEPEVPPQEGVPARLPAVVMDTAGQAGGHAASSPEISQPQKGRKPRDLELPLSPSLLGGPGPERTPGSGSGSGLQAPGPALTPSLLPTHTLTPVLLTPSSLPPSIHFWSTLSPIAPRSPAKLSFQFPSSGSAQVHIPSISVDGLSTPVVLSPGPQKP
# In short: as §1
# [3] = biological target: T3, GABPA (Homo sapiens, UniProt Q06546 1-454)
# T3 sequence: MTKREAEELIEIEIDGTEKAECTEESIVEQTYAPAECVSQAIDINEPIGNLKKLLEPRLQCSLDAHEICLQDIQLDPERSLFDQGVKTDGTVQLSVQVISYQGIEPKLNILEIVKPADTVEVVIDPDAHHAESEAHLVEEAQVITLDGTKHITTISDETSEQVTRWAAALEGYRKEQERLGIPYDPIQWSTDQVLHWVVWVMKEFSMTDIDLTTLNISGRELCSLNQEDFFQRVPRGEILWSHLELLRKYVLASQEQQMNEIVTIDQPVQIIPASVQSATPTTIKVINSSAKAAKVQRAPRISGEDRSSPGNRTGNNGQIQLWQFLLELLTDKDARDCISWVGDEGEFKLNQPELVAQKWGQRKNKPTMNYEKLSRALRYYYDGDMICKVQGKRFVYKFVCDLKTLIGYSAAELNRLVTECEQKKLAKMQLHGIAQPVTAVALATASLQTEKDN
# In short: as §1
# [4] = biological target: T4, ERG (Homo sapiens, UniProt P11308 1-479)
# T4 sequence: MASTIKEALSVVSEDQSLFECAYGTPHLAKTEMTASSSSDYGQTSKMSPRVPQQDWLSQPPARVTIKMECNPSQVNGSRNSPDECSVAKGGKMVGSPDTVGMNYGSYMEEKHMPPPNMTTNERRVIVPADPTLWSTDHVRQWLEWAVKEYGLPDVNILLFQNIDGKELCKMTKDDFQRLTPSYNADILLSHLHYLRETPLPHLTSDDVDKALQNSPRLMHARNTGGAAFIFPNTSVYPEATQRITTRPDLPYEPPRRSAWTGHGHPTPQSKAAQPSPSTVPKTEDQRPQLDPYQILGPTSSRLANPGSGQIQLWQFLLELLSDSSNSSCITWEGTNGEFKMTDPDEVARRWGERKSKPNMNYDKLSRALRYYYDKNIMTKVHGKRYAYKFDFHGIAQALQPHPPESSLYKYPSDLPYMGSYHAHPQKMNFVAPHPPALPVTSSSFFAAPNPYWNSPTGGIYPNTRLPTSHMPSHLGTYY
# In short: as §1
# [5] = biological target: ELF1 (Homo sapiens, UniProt P32519 1-619)
# In short: as §1
# [6] = biological target: T5, EHF (Homo sapiens, UniProt Q9NZC4 1-300)
# T5 sequence: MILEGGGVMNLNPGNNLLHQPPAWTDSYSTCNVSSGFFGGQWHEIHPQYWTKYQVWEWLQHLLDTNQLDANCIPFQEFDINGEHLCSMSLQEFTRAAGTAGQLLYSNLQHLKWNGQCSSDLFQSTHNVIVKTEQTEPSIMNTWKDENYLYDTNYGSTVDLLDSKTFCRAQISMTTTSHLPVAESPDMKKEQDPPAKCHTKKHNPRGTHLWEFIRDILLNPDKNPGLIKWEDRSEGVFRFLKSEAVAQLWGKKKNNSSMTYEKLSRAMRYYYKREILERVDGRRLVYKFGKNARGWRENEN
# In short: as §1
# [7] = biological target: SPI1 (Homo sapiens, UniProt P17947 1-270)
# In short: as §1
# [8] = biological target: SPIB (Homo sapiens, UniProt Q01892 1-262)
# In short: as §1
# [9] = biological target: T6, ELK3 (Homo sapiens, UniProt P41970 1-407)
# T6 sequence: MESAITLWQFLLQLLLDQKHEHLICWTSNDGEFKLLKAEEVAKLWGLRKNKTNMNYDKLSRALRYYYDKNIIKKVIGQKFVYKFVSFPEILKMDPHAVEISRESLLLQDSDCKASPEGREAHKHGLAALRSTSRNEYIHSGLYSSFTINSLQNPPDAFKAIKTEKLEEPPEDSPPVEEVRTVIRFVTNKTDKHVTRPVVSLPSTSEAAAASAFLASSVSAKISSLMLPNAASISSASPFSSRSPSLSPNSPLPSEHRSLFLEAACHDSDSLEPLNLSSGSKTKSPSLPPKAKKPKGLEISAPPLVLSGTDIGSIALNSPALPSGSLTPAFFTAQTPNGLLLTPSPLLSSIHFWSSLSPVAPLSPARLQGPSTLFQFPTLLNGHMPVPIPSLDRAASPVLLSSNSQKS
# In short: as §1
# [10] = biological target: T7, FEV (Homo sapiens, UniProt Q99581 1-238)
# T7 sequence: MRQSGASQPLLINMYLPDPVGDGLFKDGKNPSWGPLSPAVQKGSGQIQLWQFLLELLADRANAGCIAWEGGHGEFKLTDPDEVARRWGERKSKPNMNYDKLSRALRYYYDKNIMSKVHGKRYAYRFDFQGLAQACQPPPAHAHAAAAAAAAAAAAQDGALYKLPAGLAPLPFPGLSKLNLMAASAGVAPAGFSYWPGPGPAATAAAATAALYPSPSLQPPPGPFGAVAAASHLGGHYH
# In short: as §1
# SPIB, sequence (Q01892 whole entry): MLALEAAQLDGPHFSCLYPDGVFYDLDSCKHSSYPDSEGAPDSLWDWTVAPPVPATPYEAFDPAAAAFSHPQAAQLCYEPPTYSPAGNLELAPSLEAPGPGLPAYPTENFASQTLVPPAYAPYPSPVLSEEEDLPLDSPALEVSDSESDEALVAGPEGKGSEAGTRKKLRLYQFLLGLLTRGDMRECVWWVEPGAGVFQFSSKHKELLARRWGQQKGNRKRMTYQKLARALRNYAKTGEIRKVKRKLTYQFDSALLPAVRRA
# ELF1, sequence (P32519 whole entry): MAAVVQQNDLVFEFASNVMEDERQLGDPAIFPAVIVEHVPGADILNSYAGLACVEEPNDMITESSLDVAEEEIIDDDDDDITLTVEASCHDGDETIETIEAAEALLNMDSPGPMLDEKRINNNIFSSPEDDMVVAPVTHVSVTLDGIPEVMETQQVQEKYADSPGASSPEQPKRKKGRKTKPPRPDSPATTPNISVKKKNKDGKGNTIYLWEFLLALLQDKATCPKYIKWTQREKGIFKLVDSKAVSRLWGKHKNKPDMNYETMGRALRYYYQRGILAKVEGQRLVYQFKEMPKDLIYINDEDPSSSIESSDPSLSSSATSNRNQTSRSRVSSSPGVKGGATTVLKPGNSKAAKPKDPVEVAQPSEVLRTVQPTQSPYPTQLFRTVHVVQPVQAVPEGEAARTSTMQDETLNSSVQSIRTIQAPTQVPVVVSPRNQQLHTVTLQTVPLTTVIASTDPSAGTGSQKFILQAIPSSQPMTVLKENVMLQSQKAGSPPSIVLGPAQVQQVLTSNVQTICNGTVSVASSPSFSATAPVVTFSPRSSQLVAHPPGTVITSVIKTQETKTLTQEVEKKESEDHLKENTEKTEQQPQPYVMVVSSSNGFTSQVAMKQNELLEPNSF
sequence,measurement,setting,value
TTGACG,binding signal,[1],"1.19 fold enrichment (6-mer frequency, TF over GST control)"
same,binding signal,[2],"1.16 fold enrichment (6-mer frequency, TF over GST control)"
same,binding signal,[3],"1.08 fold enrichment (6-mer frequency, TF over GST control)"
same,binding signal,[4],"1.06 fold enrichment (6-mer frequency, TF over GST control)"
same,binding signal,[5],"1.1 fold enrichment (6-mer frequency, TF over GST control)"
same,binding signal,[6],"1.2 fold enrichment (6-mer frequency, TF over GST control)"
same,binding signal,[7],"1.04 fold enrichment (6-mer frequency, TF over GST control)"
same,binding signal,[8],"1.11 fold enrichment (6-mer frequency, TF over GST control)"
same,binding signal,[9],"1.08 fold enrichment (6-mer frequency, TF over GST control)"
same,binding signal,[10],"1.1 fold enrichment (6-mer frequency, TF over GST control)"
